Assay results taken from paper PMC10812921, “Transcriptional Coactivator BOB1 (OBF1, OCA-B) Modulates the Specificity of DNA Recognition by the POU-Domain Factors OCT1 and OCT2 in a Monomeric Configuration”.

Key:
[1] = target: POU1 (OCT1 POU domain) (human, UniProt P14859 260-458); assay: EMSA-SELEX-seq; no BOB1; 20 mM Tris-HCl pH 7.6, 140 mM NaCl, 10% glycerol, 0.5 mM EDTA, 0.05% Triton X-100, 0.1 mg/mL BSA, 0.1 mg/mL poly(dI-dC), 5 mM DTT, room temperature, 20 min; high values mean tight binding; settings: protein: recombinant; dsDNA, one strand shown
Sequence of POU1 (OCT1 POU domain) (P14859 260-458): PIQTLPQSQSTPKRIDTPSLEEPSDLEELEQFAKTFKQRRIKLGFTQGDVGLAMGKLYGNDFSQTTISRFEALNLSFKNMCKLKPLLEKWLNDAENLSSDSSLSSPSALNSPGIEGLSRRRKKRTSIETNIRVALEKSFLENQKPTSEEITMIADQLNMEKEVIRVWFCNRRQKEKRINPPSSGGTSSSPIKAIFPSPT
Outline: (§1)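 A double-stranded random 35-nt library (300 ng, PCR-amplified) was incubated with 30 ng tagged POU-domain protein, with or without 28 ng coactivator protein, in 20 μL Tris–HCl pH 7.6 binding buffer for 20 min at RT. The proteins had been expressed in E. coli BL21, purified under denaturing conditions and renatured. Complex bands from native 6% PAGE were eluted and PCR-amplified over four rounds, then sequenced on Illumina. For binding preference, the percentage of sequenced 8-mers matching a motif pattern was calculated.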

[2] = target: T1, POU2 (OCT2 POU domain) (human, UniProt P09086 175-386); assay: as above; settings: protein: recombinant; dsDNA, one strand shown
T1 sequence: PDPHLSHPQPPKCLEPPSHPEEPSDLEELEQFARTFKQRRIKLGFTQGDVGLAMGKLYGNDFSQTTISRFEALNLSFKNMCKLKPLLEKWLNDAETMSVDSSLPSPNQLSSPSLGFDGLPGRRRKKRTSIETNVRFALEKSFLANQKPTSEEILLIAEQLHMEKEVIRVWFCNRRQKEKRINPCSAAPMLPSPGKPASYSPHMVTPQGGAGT
Outline: as §1

[3] = target: POU1 (OCT1 POU domain);BOB1 (OBF1, OCA-B) (human;human, UniProt P14859;Q16633 260-458;1-256, |); assay: EMSA-SELEX-seq; with BOB1 (ternary complex band); 20 mM Tris-HCl pH 7.6, 140 mM NaCl, 10% glycerol, 0.5 mM EDTA, 0.05% Triton X-100, 0.1 mg/mL BSA, 0.1 mg/mL poly(dI-dC), 5 mM DTT, room temperature, 20 min; high values mean tight binding; settings: protein: recombinant;recombinant; copies: 1;1; dsDNA, one strand shown
Outline: as §1

[4] = target: T2, POU2 (OCT2 POU domain);BOB1 (OBF1, OCA-B) (human;human, UniProt P09086;Q16633 175-386;1-256, |); assay: as above; settings: protein: recombinant;recombinant; copies: 1;1; dsDNA, one strand shown
T2 sequence 1: T1 sequence
T2 sequence 2: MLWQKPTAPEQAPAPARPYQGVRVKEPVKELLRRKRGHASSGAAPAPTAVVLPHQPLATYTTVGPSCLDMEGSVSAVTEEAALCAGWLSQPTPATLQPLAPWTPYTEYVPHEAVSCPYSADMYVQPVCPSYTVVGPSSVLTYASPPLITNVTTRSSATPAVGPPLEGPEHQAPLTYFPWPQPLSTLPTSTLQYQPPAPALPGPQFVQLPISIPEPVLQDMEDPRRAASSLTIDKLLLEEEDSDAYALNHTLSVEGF
Outline: as §1

Sequence	binding signal [1]	binding signal [2]	binding signal [3]	binding signal [4]
ACTCGAAG	0.0187 % of ANNNNAAN 8-mers	0.0207 % of ANNNNAAN 8-mers	0.0168 % of ANNNNAAN 8-mers	0.0182 % of ANNNNAAN 8-mers
AACCTAAT	0.0534 % of ANNNNAAN 8-mers	0.0875 % of ANNNNAAN 8-mers	0.0386 % of ANNNNAAN 8-mers	0.0438 % of ANNNNAAN 8-mers
ATTTCAAC	0.0416 % of ANNNNAAN 8-mers	0.0414 % of ANNNNAAN 8-mers	0.041 % of ANNNNAAN 8-mers	0.0429 % of ANNNNAAN 8-mers
AAGTGAAG	0.0381 % of ANNNNAAN 8-mers	0.0409 % of ANNNNAAN 8-mers	0.0386 % of ANNNNAAN 8-mers	0.0454 % of ANNNNAAN 8-mers
ATGGAAAT	0.943 % of ANNNNAAN 8-mers	0.723 % of ANNNNAAN 8-mers	0.958 % of ANNNNAAN 8-mers	0.982 % of ANNNNAAN 8-mers
AACTTAAA	0.0526 % of ANNNNAAN 8-mers	0.0501 % of ANNNNAAN 8-mers	0.046 % of ANNNNAAN 8-mers	0.038 % of ANNNNAAN 8-mers
ACAGAAAT	0.0568 % of ANNNNAAN 8-mers	0.0633 % of ANNNNAAN 8-mers	0.0472 % of ANNNNAAN 8-mers	0.0504 % of ANNNNAAN 8-mers
ATGGTAAC	0.0454 % of ANNNNAAN 8-mers	0.0621 % of ANNNNAAN 8-mers	0.0316 % of ANNNNAAN 8-mers	0.0429 % of ANNNNAAN 8-mers
AGAGGAAA	0.069 % of ANNNNAAN 8-mers	0.0667 % of ANNNNAAN 8-mers	0.0687 % of ANNNNAAN 8-mers	0.0619 % of ANNNNAAN 8-mers
AAACAAAT	0.352 % of ANNNNAAN 8-mers	0.266 % of ANNNNAAN 8-mers	0.761 % of ANNNNAAN 8-mers	0.669 % of ANNNNAAN 8-mers
AGGTGAAT	0.108 % of ANNNNAAN 8-mers	0.119 % of ANNNNAAN 8-mers	0.071 % of ANNNNAAN 8-mers	0.102 % of ANNNNAAN 8-mers
AAACCAAT	0.0336 % of ANNNNAAN 8-mers	0.0265 % of ANNNNAAN 8-mers	0.0437 % of ANNNNAAN 8-mers	0.0347 % of ANNNNAAN 8-mers
AAATGAAC	0.115 % of ANNNNAAN 8-mers	0.102 % of ANNNNAAN 8-mers	0.11 % of ANNNNAAN 8-mers	0.141 % of ANNNNAAN 8-mers
ATCCGAAG	0.0275 % of ANNNNAAN 8-mers	0.0299 % of ANNNNAAN 8-mers	0.0304 % of ANNNNAAN 8-mers	0.0338 % of ANNNNAAN 8-mers
AACGCAAA	0.147 % of ANNNNAAN 8-mers	0.0978 % of ANNNNAAN 8-mers	0.266 % of ANNNNAAN 8-mers	0.229 % of ANNNNAAN 8-mers
